{"source": "PubChem BioAssay (NCATS)", "key": {"[1]": {"assay": "Quantitative High-Throughput drug screen in 47 multiple myeloma cell lines against the NCATS MIPE library collection: OPM2_DSMZ cell viability assay (AID 1919872); note: nearly all actives have a fitted effect of over 30% in size", "procedure,_shortened": "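CellTiter-Glo luminescence (ATP) after 48 h compound exposure, 37C/5% CO2; 500 cells/well; MIPE 4.0 approved/investigational drugs pinned in; DMSO = 100%, media only = 0% viability.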"}, "[2]": {"assay": "Quantitative High-Throughput drug screen in 47 multiple myeloma cell lines against the NCATS MIPE library collection: KMS11_JCRBsus cell viability assay (AID 1919873); note: nearly all actives have a fitted effect of over 50% in size", "procedure,_shortened": "(§1)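 Viability after 48 h drug exposure was measured as ATP-dependent luminescence. Cells, 500 per well, sat at 37 °C under 5% CO2; DMSO wells set 100%, media-only wells 0%.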"}, "[3]": {"assay": "Quantitative High-Throughput drug screen in 47 multiple myeloma cell lines against the NCATS MIPE library collection: KMS28BM_JCRB cell viability assay (AID 1919874)", "procedure,_shortened": "as §1"}, "[4]": {"assay": "Quantitative High-Throughput drug screen in 47 multiple myeloma cell lines against the NCATS MIPE library collection: RPMI8226_ATCC cell viability assay (AID 1919871)", "procedure,_shortened": "as §1"}}, "note": "Results filed as inconclusive are left out. Where a call stands in place of a potency, no number is given. Activity calls are given as the source filed them. Calls come from the whole dose curve; as a rule, active = well fitted cell-killing curve with a large enough effect; inconclusive = small, poorly fitted or top-dose-only effect, or effect the other way; inactive = no such curve, though single readings can be large or run the other way. Potency is the fitted concentration of half-maximal effect.", "data": [{"smiles": "C1COC(NC(C2CC2)C2CC2)=N1", "values": [{"measurement": "Potency", "setting": "[1]", "result": "inactive"}, {"measurement": "Potency", "setting": "[2]", "result": "inactive"}, {"measurement": "Potency", "setting": "[3]", "result": "inactive"}]}, {"smiles": "CO[C@@H]1[C@H](N(C)C(=O)c2ccccc2)C[C@H]2O[C@]1(C)n1c3ccccc3c3c4c(c5c6ccccc6n2c5c31)C(=O)NC4", "values": [{"measurement": "Potency", "setting": "[4]", "result": "7.43 µM (active)"}, {"measurement": "Potency", "setting": "[1]", "result": "3.72 µM (active)"}, {"measurement": "Potency", "setting": "[2]", "result": "1.87 µM (active)"}]}, {"smiles": "Cc1csc(NC(=O)c2sc3nc4c(c(C(F)(F)F)c3c2N)CCC4)n1", "values": [{"measurement": "Potency", "setting": "[4]", "result": "13.2 µM (active)"}, {"measurement": "Potency", "setting": "[1]", "result": "inactive"}]}, {"smiles": "N#CC[C@H](C1CCCC1)n1cc(-c2ncnc3[nH]ccc23)cn1", "values": [{"measurement": "Potency", "setting": "[1]", "result": "inactive"}, {"measurement": "Potency", "setting": "[2]", "result": "20.9 µM (active)"}, {"measurement": "Potency", "setting": "[3]", "result": "20.9 µM (active)"}]}, {"smiles": "Cc1cnc(NC(=O)C2=C(O)c3ccccc3S(=O)(=O)N2C)s1", "values": [{"measurement": "Potency", "setting": "[4]", "result": "inactive"}, {"measurement": "Potency", "setting": "[1]", "result": "inactive"}, {"measurement": "Potency", "setting": "[2]", "result": "inactive"}, {"measurement": "Potency", "setting": "[3]", "result": "inactive"}]}, {"smiles": "O=c1[nH]c(-c2ccc(C(F)(F)F)cc2)nc2c1CSCC2", "values": [{"measurement": "Potency", "setting": "[1]", "result": "inactive"}, {"measurement": "Potency", "setting": "[2]", "result": "inactive"}]}, {"smiles": "CCCn1c(=O)c2[nH]c(C34CC5CC3C[C@@H](C5)C4)nc2n(CCC)c1=O", "values": [{"measurement": "Potency", "setting": "[1]", "result": "inactive"}, {"measurement": "Potency", "setting": "[2]", "result": "inactive"}, {"measurement": "Potency", "setting": "[3]", "result": "inactive"}]}, {"smiles": "CC[C@H](Nc1ncnc2nc[nH]c12)c1nc2cccc(F)c2c(=O)n1-c1ccccc1", "values": [{"measurement": "Potency", "setting": "[2]", "result": "18.7 µM (active)"}]}, {"smiles": "C[C@]1(c2nc3c(C(N)=O)cccc3[nH]2)CCCN1", "values": [{"measurement": "Potency", "setting": "[1]", "result": "inactive"}]}, {"smiles": "NC(N)=NC(=O)c1nc(Cl)c(N)nc1N", "values": [{"measurement": "Potency", "setting": "[1]", "result": "inactive"}]}, {"smiles": "Oc1ccc(C2CNCCc3c2cc(O)c(O)c3Cl)cc1", "note": "(stereo not given)", "values": [{"measurement": "Potency", "setting": "[4]", "result": "inactive"}, {"measurement": "Potency", "setting": "[1]", "result": "inactive"}, {"measurement": "Potency", "setting": "[2]", "result": "inactive"}, {"measurement": "Potency", "setting": "[3]", "result": "inactive"}]}, {"smiles": "CCc1cncnc1N1CCN(Cc2nc3ccc(C(F)(F)F)cc3[nH]2)CC1", "values": [{"measurement": "Potency", "setting": "[1]", "result": "9.35 µM (active)"}, {"measurement": "Potency", "setting": "[2]", "result": "11.8 µM (active)"}, {"measurement": "Potency", "setting": "[3]", "result": "23.5 µM (active)"}]}, {"smiles": "Cc1cnc(Nc2ccc(OCCN3CCCC3)cc2)nc1Nc1cccc(S(=O)(=O)NC(C)(C)C)c1", "values": [{"measurement": "Potency", "setting": "[1]", "result": "inactive"}]}, {"smiles": "COc1ccccc1-c1cccc(-c2c(O)c3cc(C#N)c(Cl)cc3[nH]c2=O)c1", "values": [{"measurement": "Potency", "setting": "[1]", "result": "inactive"}]}, {"smiles": "C#Cc1cccc(Nc2ncnc3cc(OCCOC)c(OCCOC)cc23)c1", "values": [{"measurement": "Potency", "setting": "[1]", "result": "inactive"}, {"measurement": "Potency", "setting": "[3]", "result": "0.833 µM (active)"}]}, {"smiles": "NC[C@H](O)c1ccc(O)c(O)c1", "values": [{"measurement": "Potency", "setting": "[1]", "result": "inactive"}]}, {"smiles": "O=C(C1CC1)N1CC[C@@H](Cn2c(-c3ccc(-c4ccc5occc5c4)cc3)nc3cnccc32)C1", "values": [{"measurement": "Potency", "setting": "[4]", "result": "inactive"}, {"measurement": "Potency", "setting": "[1]", "result": "20.9 µM (active)"}]}, {"smiles": "CS(=O)(=O)c1ccc(C(=O)Nc2ccc(Cl)c(-c3ccccn3)c2)c(Cl)c1", "values": [{"measurement": "Potency", "setting": "[1]", "result": "inactive"}, {"measurement": "Potency", "setting": "[2]", "result": "inactive"}, {"measurement": "Potency", "setting": "[3]", "result": "inactive"}]}]}
